Growth data for eight compounds are collected here from PubChem BioAssay (NCI).

About 83,000 compounds went through this panel and 20% of them were active in at least one assay; those are over-represented in the sample as a whole.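 Each cell line was grown in a 96-well plate and treated with one concentration of compound for 48 hours. Values below 10 were considered active.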 Values without a mark were called inactive. Active and inactive are the calls of the source.

What all share (assay): NCI-60 one-dose screen, 48 h (100 = growth as untreated, 0 = no growth, -100 = all killed)
In assay [1] the test system is SK-MEL-2 melanoma. As to conditions: 10 µM unless noted.
Assay [2] deals with EKVX NSCLC. Conditions: 10 µM unless noted.
The subject of assay [3] is SN12C renal. As to conditions: 10 µM unless noted.
The test system of assay [4] is UO-31 renal. As to conditions: 10 µM unless noted.
The subject of assay [5] is ACHN renal. As to conditions: 10 µM unless noted.
The subject of assay [6] is CAKI-1 renal. As to conditions: 10 µM.
The test system of assay [7] is A498 renal. As to conditions: 10 µM unless noted.
The test system of assay [8] is CCRF-CEM leukemia. Conditions: 10 µM unless noted.
The subject of assay [9] is MOLT-4 leukemia. As to conditions: 10 µM unless noted.
Assay [10] deals with SR leukemia. Conditions: 10 µM unless noted.
Assay [11] relates to RPMI-8226 leukemia. As to conditions: 10 µM unless noted.
Assay [12] concerns OVCAR-8 ovarian. Conditions: 10 µM unless noted.
The test system of assay [13] is OVCAR-5 ovarian. Conditions: 10 µM unless noted.
Assay [14] concerns OVCAR-4 ovarian. As to conditions: 10 µM unless noted.
The subject of assay [15] is SK-OV-3 ovarian. As to conditions: 10 µM unless noted.
Assay [16] deals with IGROV1 ovarian. Conditions: 10 µM unless noted.
Assay [17] concerns OVCAR-3 ovarian. As to conditions: 10 µM unless noted.
The test system of assay [18] is NCI/ADR-RES ovarian. As to conditions: 10 µM unless noted.
In assay [19] the test system is HS 578T breast. Conditions: 10 µM unless noted.

In the case of `O=C(Nc1ccc(-n2ccc3c(NC(=O)c4ccccc4)ncnc32)cc1)Nc1cccc(Cl)c1Cl`, the growth in assay [1] was -39.1% (active); in [2] it was -5.65% (active); in assay [3], -31.9% (active); in assay [4], -80.4% (active); in assay [5], -20.4% (active); in [6], -26% (active). For the same compound, the growth is 12% in assay [7]; 16.5% in assay [8]; 25.5% in assay [9]; 21.8% in [10]; 10.2% in [11]; 13.4% in assay [12]. The growth in [13] was 17.5%; in assay [14], -74.3% (active); in assay [15], -14.8% (active); in [16], -3.19% (active); in assay [17], -41.7% (active); in [18] it was 4.77% (active).
Consider `O=C1/C(=C/c2cccc3cnccc23)Cc2cc(F)ccc21`, for which the growth is 94.6% in [1]; 91.2% in assay [2]; 94.6% in assay [3]; 70.4% in [4]; 95.7% in assay [5]; 84.5% in assay [6]. In addition, the growth was 97.2% in [7]; 110% in assay [8]; 82.1% in [9]; 84.6% in assay [10]; 85.9% in assay [11]; 96.1% in assay [12]. Also, the growth in [13] was 108%; in [14], 77%; in [15], 76.9%; in [17], 109%; in assay [19], 109%; in assay [18], 90.7%.
Turning to `O=C(Nc1ccc(-n2ccc3c(NC(=O)c4ccccc4)ncnc32)cc1)Nc1ccc(Cl)c(C(F)(F)F)c1`, the growth in [1] is -22.3% (active); in [2], 8.35% (active); in [3], 16.4%; in [4], 23.5%; in assay [5], 4.23% (active); in [6], -36.8% (active). The growth was 18.3% in [7]; -14.5% (active) in assay [8]; 1.2% (active) in assay [9]; 6.03% (active) in assay [10]; -38% (active) in [11]; -25.3% (active) in [12]. The growth in [13] is 17.8%; in assay [14], -42.8% (active); in assay [15], 79.2%; in assay [16], -3.16% (active); in [17], -86.6% (active); in [18], 16%.
Regarding `O=C(Nc1ccc(-n2cc(-c3ccncc3)c(-c3ccc(O)c(Cl)c3)n2)cc1)c1cc(Cl)cc(Cl)c1`, the growth in assay [1] is 7.85% (active); in assay [2] it was 56.5%; in assay [3] it was 35.8%; in [4], 16.4%; in assay [5], 16.2%; in assay [6] it was 45.8%. The growth is 95.4% in [7]; 16.9% in [8]; 11.1% in assay [9]; 14.8% in [10]; -19.5% (active) in assay [11]; 30.3% in assay [12]. Besides, the growth in [13] is 71.4%; in assay [14], 78.1%; in [15] it was 70.2%; in assay [16], 43.2%; in [17], 27%; in assay [18], 28.7%.
Consider `O=C1C(Cl)=C(Nc2ccccc2)C(=O)C(Cl)=C1Nc1ccccc1`, for which the growth in assay [1] is 113%; in assay [2] it was 114%; in assay [3] it was 109%; in [4], 94.2%; in assay [5], 109%; in assay [6] it was 106%. The growth is 78.6% in assay [7]; 103% in [8]; 114% in assay [9]; 111% in [10]; 107% in assay [11]; 103% in [12]. Also, the growth in assay [13] is 112%; in assay [14], 115%; in assay [15], 108%; in assay [16], 110%; in assay [17], 119%; in assay [18], 102%.
For `O=C(NCCNc1nccc(-c2c(-c3cccc(O)c3)nc3sccn23)n1)c1cc(N2CCOCC2)cc(C(F)(F)F)c1`, the growth in assay [1] is 64.5%; in assay [2], 88.6%; in assay [3], 89.8%; in assay [4], 87.5%; in [5], 79.4%; in assay [6], 82.5%. Besides, the growth is 92.8% in assay [7]; 52.9% in [8]; 68.6% in [9]; 97.3% in assay [10]; 67% in assay [11]; 78.1% in [12]. For the same compound, the growth was 101% in assay [13]; 133% in assay [14]; 94% in [15]; 80.4% in [16]; 107% in [17]; 103% in [18].
`CCCCOc1nc2ccc(Cl)cc2cc1/C=C/C(=O)/C=C/c1ccc(OC)cc1`: the growth in [1] is 90.5%; in assay [2], 110%; in [3], 92.7%; in assay [4], 84.4%; in assay [5], 105%; in [6] it was 99.1%. Also, the growth is 101% in assay [7]; 87.2% in [8]; 78% in [9]; 76.2% in [10]; 8.93% (active) in assay [11]; 96.2% in [12]. For the same compound, the growth in [13] is 122%; in [14] it was 103%; in assay [15], 110%; in [16], 93.2%; in assay [17], 98.2%; in assay [19] it was 107%. In addition, the growth in assay [18] was 107%.
Take `CN1C(=O)C2(NN=C(c3cccc4ccccc34)S2)c2ccccc21` (stereo unspecified): the growth in [1] was 37.1%; in [2], 24%; in assay [3] it was 31.5%; in assay [4], 18.5%; in assay [5], 30.5%; in [6], 25.7%. In addition, the growth in [7] was 47%; in assay [8], 9.4% (active); in [9], 2.9% (active); in [10], 28.5%; in [11] it was 18.2%; in [12], 26.2%. Besides, the growth is 50.2% in assay [13]; 20% in assay [14]; 26.5% in assay [15]; 39.4% in assay [16]; 40.2% in assay [17]; 51.1% in [19]. In addition, the growth in assay [18] was 29%.
